SMILES strings stand for the structures. The panel holds about 79,000 compounds, 15% with a hit somewhere; the sample as a whole holds those more often. Unmarked numbers belong to inactive results. Active and inactive are the calls of the source. Rule as the data show it: active = growth inhibition above about 70%; inactive = the rest.

The values that follow come from PubChem BioAssay (NCI).

A short description of the assay: NCI Yeast Anticancer Drug Screen. Data for the bub3 strain (AID 167). The following applies: S. cerevisiae bub3 mutant strain, at 50.0 µM, stronger effect = higher value. Summed up:
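In this screen, a yeast mutant lacking normal mitotic checkpoint function is challenged with compound. Relative growth versus vehicle gives the inhibition value.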
Consider `CCOC(=O)C1C(O)=C(P(=O)(C2=C(O)C(C(=O)OCC)C(c3ccc(OC(C)=O)cc3)C(C(=O)O)C2=O)N(CCCl)CCCl)C(=O)C(C(=O)O)C1c1ccc(OC(C)=O)cc1` (stereo not given), for which the growth inhibition was 54.4%.
Take `c1ccc([As+](c2ccccc2)(c2ccccc2)c2cccc3ccccc23)cc1`: the growth inhibition is 98.8% (active).
As to `CCCCCCCCc1ccc(OCCN(CCCl)CCCl)cc1`, the growth inhibition was 99.2% (active).
For `S=C=NCCc1ccccc1`, the growth inhibition is 43.8%.
Turning to `COC1=C(Cl)C(=O)c2ccccc2C1=O`, the growth inhibition was 99.2% (active).
The result for `CN(C)c1ccc(N=Nc2cccc(C(=O)[O-])c2)cc1.CN(C)c1ccc(N=Nc2cccc(C(=O)[O-])c2)cc1.NC1CCCCC1N.O=[N+]([O-])O.[Pt+4]` reads 81.5% (active); that for `CCOC(=O)c1ccc(N=Cc2ccc(N(CCCl)CCCl)cc2C)cc1`, 17.2%; that for `O=c1s[se]c2ccccc12`, 89.8% (active).
The figure for `CC1CCC2(OC1)OC1C(O)C3C4CCC5CC(OC6OC(CO)C(OC7OC(CO)C(O)C(OC8OCC(O)C(O)C8O)C7OC7OC(CO)C(O)C(OC8OC(CO)C(O)C(O)C8O)C7O)C(O)C6O)C(O)CC5(C)C4CCC3(C)C1C2C` (stereo not given) is 93.2% (active).
As to `CN(C)c1ccc(/C=C/c2cc3scc(-c4ccccc4)[n+]3c3ccccc23)cc1`, the growth inhibition was 99% (active).
In the case of `CSCCC([NH-])C(=O)O.CSCCC([NH-])C(=O)O.[Zn+2]` (stereo not given), the growth inhibition was 99% (active).
The result for `O=C(O)CN1CCN(CC(=O)O)CC(=O)[O][Hg][O]C(=O)C1` reads 99.3% (active); that for `Cc1c2ccncc2c(CN(CCCl)CCCl)c2c3ccccc3n(C)c12`, 82.1% (active).
In the case of `COc1ccc(P2(=S)Oc3ccc(C(c4ccccc4)(c4ccccc4)c4ccccc4)cc3O2)cc1` (stereo not given), the growth inhibition is 48.9%.
As to `Cc1cc[n+](C2=C(Nc3c(C)cccc3C)C(=O)c3ccccc3C2=O)cc1`, the growth inhibition was 48.4%.
For the molecule `C(#C[PH+](c1ccccc1)c1ccccc1)c1ccccc1.C(#C[PH+](c1ccccc1)c1ccccc1)c1ccccc1.C(#C[PH+](c1ccccc1)c1ccccc1)c1ccccc1.[C-]#[O+].[C-]#[O+].[C-]#[O+].[Cr]`, the growth inhibition is 88.2% (active).
As to `CC(=O)O.[RuH].c1ccc([PH+](c2ccccc2)c2ccccc2)cc1.c1ccc([PH+](c2ccccc2)c2ccccc2)cc1.c1ccc([PH+](c2ccccc2)c2ccccc2)cc1`, the growth inhibition was 72.5% (active).
The result for `O=C(N/N=C/c1cc(Br)cc(Br)c1[O-])c1ccccc1O.O=C(N/N=C/c1cc(Br)cc(Br)c1[O-])c1ccccc1O.[Ni+2]` reads 85.5% (active); that for `O=C(C[n+]1ccccc1)C1CCc2ccccc2C1` (stereo not given), -21.1%.
`CC(=O)[O-].CC(=O)[O-].O=C(N/N=C/c1cc(Cl)cc(Cl)c1[OH2+])c1ccncc1.[Zn+2]`: the growth inhibition is 32.6%.
The figure for `ClCCN(CCCl)CCN1c2ccc3ccccc3c2Sc2ccc3ccccc3c21` is 20.8%; for `C=CCc1cc(Cl)ccc1OC(=O)N(C)C` it is -11.8%; for `CC(=O)[O][Sn]([CH3])([CH3])[c]1ccccc1` it is 84.2% (active).
The result for `NCCNCCNCCNCCN` (tested in a mixture with another compound) reads 80% (active); that for `CC(=O)[CH-]C(C)=O.CC(=O)[CH-]C(C)=O.[O-]c1ccccc1.[O-]c1ccccc1.[Ti+4]`, 7.05%.
The figure for `NC(=O)c1ccc(C(=O)Nc2ccc([As](=O)(O)O)cc2)cc1` is -13.1%; for `[C-]#[O+].[C-]#[O+].[CH3][Sn]([CH3])[c]1ccccc1.[Fe+5].[c-]1[c-][c-][cH-][c-]1` it is 98% (active); for `CC(C)(C)S.[Hg]` it is 99.5% (active).
On to `O=C(O)C(O)(c1ccc(-c2ccccc2)cc1)c1ccc(-c2ccccc2)cc1`, for which the growth inhibition was 96.9% (active).
The result for `Cc1ccc2c(-c3ccccc3)c3ccccc3[s+]c2c1` reads 99.2% (active); that for `CCOC(=O)[C]1([Pb]([CH3])([CH3])[CH3])N=NC(C(=O)OC)=C1C(=O)OC` (stereo not given), 15.9%.
Turning to `CCCNC1=C(C)C(=O)C2=C(C1=O)[C@H](COC(N)=O)[C@]1(OC)[C@@H]3N[C@@H]3CN21`, the growth inhibition is 9.7%.
The result for `CC(=O)c1ccc(-[n+]2c(C)cc(-c3ccccc3)cc2C)cc1` reads 15.7%.
On to `CN1C(=O)C23CC4=CC=CC(O)C4N2C(=O)C1(CO)SS3` (stereo not given), for which the growth inhibition was 93.5% (active).
As to `CCN1CCC(O)(c2ccc(O)cc2)C(C(=O)c2ccc(O)cc2)C1` (stereo not given), the growth inhibition was 13.3%.
For `CCCCCCCC[As](C)(=O)O`, the growth inhibition was -12.1%.
Take `CCCCCCC(=O)[O][Hg][c]1ccccc1`: the growth inhibition is 99.4% (active).
Turning to `CCC[CH2][Sn]1([CH2]CCC)[O]C(=O)CN=Cc2ccccc2[O]1`, the growth inhibition is 89.9% (active).
On to `C[C@]12CC[C@H](O)C[C@@H]1CC[C@@H]1[C@@H]2CC[C@]2(C)C(=O)/C(=C/O)C[C@@H]12`, for which the growth inhibition is 95.7% (active).
The result for `CC(CCc1ccccc1)NC(C)C(O)c1ccc(O)cc1` (stereo not given) reads 64.8%.
